# Measured values taken from PubChem BioAssay (EPA / NIEHS).
# Several values for one entry are separate records, joined by “and”; a condition that tells them apart may be missing. Identical values can stand only once. Records with an inconclusive call do not appear. A structure can be active in one record and inactive in another. Activity calls are given as the source filed them. The calls were made as follows, unless noted: active = hit-call score of the fitted dose curve at least 0.9, where 1 is the maximum; inactive = score below 0.9.
# Key:
# [1] = molecular target: Ratio of Nucleoli Translocation and Cytoplasm, AR (gene 367) (UniProt P10275); test: UPITT_HCI_U2OS_AR_TIF2_Nucleoli_Cytoplasm_Ratio_Agonist: University of Pittsburgh U2OS Androgen Receptor-Transcriptional Intermediary Factor 2 (AR-TIF2) Agonism High Content Imaging Assay for Ratio of Nucleoli Translocation and Cytoplasm (AID 2284000; active = hit-call score of the fitted dose curve at least 0.9, where 1 is the maximum;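 also: hits raise the red nucleolar to cytoplasm ratio above vehicle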)
# Ratio of Nucleoli Translocation and Cytoplasm, AR (gene 367), sequence (P10275 whole entry, looked up): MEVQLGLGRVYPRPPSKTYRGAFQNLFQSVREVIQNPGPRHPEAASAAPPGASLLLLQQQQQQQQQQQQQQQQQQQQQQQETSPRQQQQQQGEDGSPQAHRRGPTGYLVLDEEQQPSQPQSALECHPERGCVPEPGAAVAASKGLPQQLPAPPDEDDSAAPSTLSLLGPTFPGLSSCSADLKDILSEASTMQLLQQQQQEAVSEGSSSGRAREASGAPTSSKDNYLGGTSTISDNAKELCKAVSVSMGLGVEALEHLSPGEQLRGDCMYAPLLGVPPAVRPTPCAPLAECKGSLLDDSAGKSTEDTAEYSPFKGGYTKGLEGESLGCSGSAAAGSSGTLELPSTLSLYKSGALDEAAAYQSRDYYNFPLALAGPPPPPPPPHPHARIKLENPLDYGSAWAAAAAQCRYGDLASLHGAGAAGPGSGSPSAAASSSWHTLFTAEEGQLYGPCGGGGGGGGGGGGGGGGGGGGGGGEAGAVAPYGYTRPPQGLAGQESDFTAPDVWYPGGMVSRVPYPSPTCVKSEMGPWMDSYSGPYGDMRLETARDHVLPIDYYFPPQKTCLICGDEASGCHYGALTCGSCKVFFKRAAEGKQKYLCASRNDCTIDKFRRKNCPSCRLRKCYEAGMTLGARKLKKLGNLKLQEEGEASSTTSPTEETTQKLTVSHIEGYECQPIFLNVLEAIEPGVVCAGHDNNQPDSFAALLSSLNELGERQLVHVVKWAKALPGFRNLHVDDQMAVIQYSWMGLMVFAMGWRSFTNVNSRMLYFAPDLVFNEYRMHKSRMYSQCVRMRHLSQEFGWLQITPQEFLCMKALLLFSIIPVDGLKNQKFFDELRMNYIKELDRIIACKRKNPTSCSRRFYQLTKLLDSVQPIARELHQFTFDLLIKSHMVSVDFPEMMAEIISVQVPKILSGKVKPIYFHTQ
# Procedure, shortened: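 U2OS cells expressing RFP-tagged human AR and GFP-tagged TIF2 were imaged by high-content fluorescence microscopy. The endpoint is the ratio of nucleolar to cytoplasmic red fluorescence, fitted for gain of signal relative to DMSO. Concentration-response spanned 0.195 to 50 uM final (0.5% DMSO).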
# [2] = CCTE_Harrill_HTTr_Viability_MCF7: CCTE's 6-hour Cell Viability Assessment for the High-Throughput Transcriptomics (HTTr) Platform, in MCF-7 cells cultured in DMEM + 10% fetal bovine serum, Harrill Lab (AID 2284010)
# Procedure, shortened: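 MCF-7 cells in DMEM + 10% FBS, 384-well, exposed 6 h to an eight-point dilution series. Membrane integrity scored by high-content imaging of propidium iodide exclusion; bidirectional fit versus DMSO.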
# [3] = CCTE_Harrill_HTTr_Apoptosis_MCF7: CCTE's 6-hour Apoptosis Assessment for the High-Throughput Transcriptomics (HTTr) Platform, in MCF-7 cells cultured in DMEM + 10% fetal bovine serum, Harrill Lab (AID 2284011)
# Procedure, shortened: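 MCF-7 (DMEM + 10% FBS), 384-well; 8-pt dilution series, 6 h chemical exposure; caspase-3/7 activation via CellEvent Caspase 3/7 Green, HCI; bidirectional fit vs DMSO.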
# [4] = CCTE_Harrill_HTTr_CellCount_MCF7: CCTE's Cell Proliferation Assessment for the High-Throughput Transcriptomics (HTTr) Platform, Harrill Lab (AID 2284012; active = hit-call score of the fitted dose curve at least 0.9, where 1 is the maximum;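 also: cells exposed to compound for six hours; intended direction is loss of nuclei count meaning fewer cells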)
# Procedure, shortened: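 MCF7 cells exposed 6 hours to an eight-point dilution series; Hoechst-stained nuclei counted by high-content imaging. Bidirectional curve fitting against DMSO baseline.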
# [5] = CCTE_Simmons_MITO_basal_resp_rate: CCTE's HepG2 Seahorse XF Respirometric Screening Assay at Basal Respiratory State, Simmons Lab (AID 2284001); conditions: actives raise or lower the signal
# Procedure, shortened: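 HepG2 cells were given test chemicals at 7 concentrations, 125 nM to 100 uM final, and oxygen consumption rate was read every 6 min (3 min mix, 3 min measure) over 72 min. Basal-phase OCR was fitted bidirectionally against DMSO.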
# [6] = CCTE_Simmons_MITO_max_resp_rate: CCTE's HepG2 Seahorse XF Respirometric Screening Assay at Maximal Respiratory State [uncoupled], Simmons Lab (AID 2284002); conditions: actives raise or lower the signal
# Procedure, shortened: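 Read-out is oxygen consumption rate at maximal respiration, taken after FCCP uncoupling of compound-treated HepG2 cells. Seven final concentrations from 125 nM to 100 uM were tested, each in three biological replicates.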
# [7] = CCTE_Simmons_MITO_inhib_resp_rate: CCTE's HepG2 Seahorse XF Respirometric Screening Assay at Inhibited Respiratory State [full ETC block], Simmons Lab (AID 2284006); conditions: actives raise or lower the signal
# Protocol: CCTE_Simmons_MITO is cell-based, respirometric assay using HepG2 cells and a Seahorse XF Analyzer to measure oxygen consumption rates over four temporal phases spanning a total of 72 minutes: pre-injection (pre-treatment), basal (following test compound injection), maximal (following FCCP uncoupler injection), and inhibited (following rotenone/antimycin A injection)CCTE_Simmons_MITO_inhib_resp_rate is one of 4 assay components calculated from the CCTE_Simmons_MITO assay. It is designed to make measurements of inhibited respiration using a form of respirometric reporter, as detected with […] signals by Seahorse XF96 technology. Data from the assay component CCTE_Simmons_MITO_inhib_resp_rate was analyzed at the endpoint, CCTE_Simmons_MITO_inhib_resp_rate_OCR, with bidirectional fitting relative to DMSO as the negative control and baseline of activity. Using a type of respirometric reporter, measures of inhibited respiration for gain or loss-of-signal activity can be used to understand cellular oxygen consumption as it relates to cellular respiration. To generalize the intended target to other relatable targets, this assay endpoint is annotated to the mitochondria intended target family, where the subfamily is respiration.
# Test chemicals were administered as a titrated series of 7 concentrations from 125 nM up to 100 uM [final] prior to kinetic endpoint detection at 6 minute intervals [3 min mix followed by 3 minutes measure] for 72 minutes. Three biological replicates of technical singles were run for every chemical concentration tested. Dimethylsulfoxide [DMSO] was used as the vehicle control. The electron transport chain inhibitor fenpyroximate was used as the positive control for decreased basal respiration and was administered as a titrated series of 6 concentrations from 250 nM up to 2.75 uM [final] with technical triplicates for the top concentration only. […]
# [8] = CCTE_Simmons_MITO_viability: CellTiter-Glo Viability Assessment for CCTE's HepG2 Seahorse XF Respirometric Screening Assay [post-hoc], Simmons Lab (AID 2284007; active = hit-call score of the fitted dose curve at least 0.9, where 1 is the maximum;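 as to AC50: cells exposed to chemical for 90 min before the ATP read; actives lower ATP signal relative to DMSO baseline meaning reduced viability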)
# Protocol: CCTE_Simmons_MITO is cell-based, respirometric assay using HepG2 cells and a Seahorse XF Analyzer to measure oxygen consumption rates over four temporal phases spanning a total of 72 minutes: pre-injection (pre-treatment), basal (following test compound injection), maximal (following FCCP uncoupler injection), and inhibited (following rotenone/antimycin A injection)CCTE_Simmons_MITO_viability is one of 4 assay components measured from the CCTE_Simmons_MITO assay. It is designed to make measurements of ATP content, a form of viability reporter, as detected with bioluminescence signals by Luciferase-coupled ATP quantitation technology. Data from the assay component CCTE_Simmons_MITO_viability was analyzed at the endpoint, CCTE_Simmons_MITO_viability, in the positive analysis fitting direction relative to DMSO as the negative control and baseline of activity. Using a type of viability reporter, measures of ATP content for loss-of-signal activity can be used to understand the viability. To generalize the intended target to other relatable targets, this assay endpoint is annotated to the cell cycle intended target family, where the subfamily is cytotoxicity.
# Test chemicals were administered as a titrated series of 7 concentrations from 125 nM up to 100 uM [final] for 90 minutes prior to single endpoint detection. Three biological replicates of technical singles were run for every chemical concentration tested. Dimethylsulfoxide [DMSO] was used as the vehicle control. Dichlone [DCNQ] was used as the positive control and was administered as a titrated series of 8 concentrations from 10 nM up to 100 uM [final].
# [9] = CCTE_Shafer_MEA_acute_spike_number: CCTE's Neural Acute Assay for Total Number of Spikes, Shafer Lab (AID 2284008);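 as to AC50: curve fitted for decrease in spike count so AC50 reflects inhibitors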
# Procedure, shortened: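 Read-out is the total spike count over 40 min, expressed as percent change from each well's own pre-treatment baseline and fitted in the loss direction against DMSO. Rat cortical neurons were exposed at 0.03-40 uM on DIV 13 or 15.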
# [10] = CCTE_Shafer_MEA_acute_firing_rate_mean: CCTE's Neural Acute Assay for Mean Firing Rate, Shafer Lab (AID 2284009);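 also: analyzed for loss of signal so actives lower firing rate relative to DMSO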
# Procedure, shortened: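 Read-out: well-mean spike rate (spikes/recording length/electrodes), % change from 40 min pre-dose baseline to 40 min with compound. Rat cortical cultures, DIV 13 or 15, 37 C; 0.03-40 uM; DMSO as negative control.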
compound,measurement,setting,value
CCOc1ccc(NC(C)=O)cc1,outcome,[1],inactive
same,outcome,[2],inactive
same,outcome,[3],inactive
same,outcome,[4],inactive
C#C[C@]1(O)CC[C@H]2[C@@H]3CCc4cc(O)ccc4[C@H]3CC[C@@]21C,AC50,[5],33.4 µM (active)
same,outcome,[6],inactive
same,outcome,[7],inactive
same,outcome,[8],inactive
same,outcome,[2],inactive
same,outcome,[3],inactive
same,outcome,[4],inactive
CC1=CCC(C(C)(C)O)CC1 (stereo unspecified),outcome,[1],inactive
same,outcome,[2],inactive
same,outcome,[3],inactive
same,outcome,[4],inactive
FC(F)(F)c1ccc(Cl)c(Cl)c1,outcome,[1],inactive
same,outcome,[3],inactive
same,outcome,[4],inactive
CC1COC(=O)O1 (stereo unspecified),outcome,[1],inactive
O=C(c1ccc(OCCN2CCCCC2)cc1)c1c(-c2ccc(O)cc2)sc2cc(O)ccc12,AC50,[9],14300 nM (active)
same,AC50,[10],14100 nM (active)
same,outcome,[2],inactive
same,outcome,[3],inactive
same,outcome,[4],inactive
c1ccc(OCCOc2ccccc2)cc1,outcome,[9],inactive
same,outcome,[10],inactive
same,outcome,[3],inactive
same,outcome,[4],inactive
CCCCCCOc1ccc(O)cc1,AC50,[1],23.9 µM (active)
C[C@]12CC[C@@H]3c4ccc(O)cc4CC[C@H]3[C@@H]1CC[C@@H]2O,AC50,[5],27.1 µM (active)
same,outcome,[6],inactive
same,outcome,[7],inactive
same,AC50,[8],27 µM (active)
same,outcome,[2],inactive
same,outcome,[3],inactive
CC(=O)N(C)C,outcome,[1],inactive
same,outcome,[3],inactive
same,outcome,[4],inactive
CC(C)CCCC(C)(C)O,outcome,[9],inactive
same,outcome,[10],inactive
CCCCN(CCO)CCO,outcome,[9],inactive
same,outcome,[10],inactive
N[C@@H](CCC(=O)O)C(=O)O,outcome,[9],inactive
same,outcome,[10],inactive
CC(C)(C)c1cccc(O)c1,AC50,[1],50 µM (active)
C=C(C)C(N)=O,outcome,[2],inactive
same,outcome,[3],inactive
c1ccc2c(c1)-c1ccc3ccc4cccc5cc-2c1c3c45,outcome,[1],inactive
same,outcome,[3],inactive
CCCCOCCOCCO,outcome,[9],inactive
same,outcome,[10],inactive
same,outcome,[3],inactive
same,outcome,[4],inactive
CCC(C)(C)C1CCC(=O)CC1,outcome,[1],inactive
CC(CCO)CC(C)(C)C (stereo unspecified),outcome,[1],inactive
CCCCCCCCCCOC(=O)c1ccccc1C(=O)OCCCCCCCC,outcome,[1],inactive
CCCO[Si](OCCC)(OCCC)OCCC,outcome,[9],inactive
same,outcome,[10],inactive
O=C(OCc1ccccc1)c1ccccc1O,outcome,[2],inactive
same,outcome,[3],inactive
CCn1cc(C(=O)O)c(=O)c2ccc(C)nc21,AC50,[9],3 nM (active)
same,AC50,[10],3 nM (active)
same,outcome,[2],inactive
same,outcome,[3],inactive
same,outcome,[4],inactive
CC/C(=C(\c1ccccc1)c1ccc(OCCN(C)C)cc1)c1ccccc1,outcome,[5],inactive
same,outcome,[6],inactive
same,outcome,[7],inactive
same,AC50,[8],73.5 µM (active)
same,AC50,[9],2.73 µM (active) and 4.6 µM (active)
same,AC50,[10],2.73 µM (active) and 4.63 µM (active)
same,outcome,[3],inactive
same,AC50,[4],72.5 µM (active)
same,outcome,[4],inactive
COC(=O)c1ccc(C(=O)OC)cc1,outcome,[2],inactive
same,outcome,[3],inactive
CNC(=C[N+](=O)[O-])NCCSCc1ccc(CN(C)C)o1,outcome,[2],inactive
CCO[Si](CC)(OCC)OCC,outcome,[1],inactive
CCCO,outcome,[2],inactive
same,outcome,[3],inactive
CC(=O)c1ccc(C)cc1,AC50,[9],3 nM (active)
same,AC50,[10],3 nM (active)
CC(C)(CO)CO,outcome,[1],inactive
same,outcome,[9],inactive
same,outcome,[10],inactive
CCCCOCCOCCOCCO,outcome,[2],inactive
same,outcome,[3],inactive
[O-]/[N+](=N\O)c1ccccc1,outcome,[2],inactive
same,outcome,[3],inactive
same,outcome,[4],inactive
O=C1OCc2ccccc21,outcome,[2],inactive
same,outcome,[3],inactive
CC(=O)C1=C(C)[C@@H]2C[C@@]3(C1)[C@H](C)CC[C@H]3C2(C)C,outcome,[2],inactive
same,outcome,[3],inactive
same,outcome,[4],inactive
NC(=O)c1cnccn1,outcome,[2],inactive
same,outcome,[3],inactive
CCOC(=O)COC(=O)c1ccccc1C(=O)OCC,outcome,[2],inactive
same,outcome,[3],inactive
CCCCCCCCCC(=O)OCC,outcome,[2],inactive
same,outcome,[3],inactive
same,outcome,[4],inactive
c1ccc2scnc2c1,outcome,[2],inactive
same,outcome,[3],inactive
same,outcome,[4],inactive
CC(=O)CC(=O)N(C)C,outcome,[2],inactive
same,outcome,[3],inactive
same,outcome,[4],inactive
CCCc1ccc(O)cc1,outcome,[2],inactive
same,outcome,[3],inactive
same,outcome,[4],inactive
